Data on 93 compounds can be found in PubChem BioAssay AID1259313 (Sanford-Burnham Center for Chemical Genomics, 2017).

About 8,500 (2.5%) of roughly 340,000 compounds were called active. Many of the other results were omitted from the sample, so actives are more common in it than they were. A number with no mark means an inactive call.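 The calls were made as follows: active = melting temperature shift of at least 10% of the positive control shift, at one fixed dose; inactive = the rest.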

The experiment concerns Glutamate receptor ionotropic, NMDA 3A (GRIN3A) ligand-binding domain. Description: NR3A LBD thermal stabilization by compounds – biophysical, differential scanning fluorimetry, uHTS, primary screen (AID 1259313). Particulars: at 25 µM, hits give high values, 0% = protein alone, 100% = glycine-bound protein.
In the case of `O=C(Nc1ccccc1C(=O)Nc1ccncc1)c1ccc([N+](=O)[O-])cc1`, the Tm shift relative to glycine control is -13.8%.

`NC(=O)Cc1ccc2sc(-c3ccccc3)nc2c1`: the Tm shift relative to glycine control was -2.6%.

Turning to `Cc1ccc(Br)c(NS(=O)(=O)c2cccc(C(=O)N3CCNC(=O)C3)c2)c1`, the Tm shift relative to glycine control is -2.24%.

On to `C=CCOc1c(CNn2cn[nH]c2=S)cccc1OC`, for which the Tm shift relative to glycine control is 1.48%.

For the compound `Cn1c(=O)c2ccccc2n(CC(=O)Nc2ccc3c(c2)OCCO3)c1=O`, the Tm shift relative to glycine control was -1.03%.

For the compound `c1ccc(C(=NNc2nc3ccccc3s2)c2ccccn2)cc1`, the Tm shift relative to glycine control was -7.5%.

Take `O=C(COC(=O)COc1ccccc1F)Nc1cccc(S(=O)(=O)N2CCCCC2)c1`: the Tm shift relative to glycine control is -3.69%.

Turning to `CCCN(C(=O)CSc1nnc(N)s1)c1c(N)n(Cc2ccccc2)c(=O)[nH]c1=O`, the Tm shift relative to glycine control was 5.76%.

As to `CCc1ccc(NC(=O)C(=O)NNC(=O)c2cccs2)cc1`, the Tm shift relative to glycine control is -14.4%.

Turning to `Cc1nc2ccccc2n1CC(=O)N/N=C/c1cccs1`, the Tm shift relative to glycine control was -4.96%.

On to `CSCCC(NC(=O)c1ccc(Cl)cc1Cl)C(=O)NNC(=O)c1csc(N2CCOCC2)n1` (stereo not drawn), for which the Tm shift relative to glycine control is -1.92%.

Consider `O=C(NC(=S)Nc1cccc(-c2ccc(CO)o2)c1)c1cccs1`, for which the Tm shift relative to glycine control is -18.4%.

On to `COCCn1nnnc1C(c1ccccc1Cl)N1CCN(c2ccccc2OC)CC1` (stereo not drawn), for which the Tm shift relative to glycine control is 2.04%.

Turning to `Cc1ccc2occ(/C=N/NC(=O)c3ccccc3C)c(=O)c2c1`, the Tm shift relative to glycine control was -0.75%.

As for `N#Cc1c(N)n(CCOC(=O)c2ccc(Cl)cc2)c2nc3ccccc3nc12`, the Tm shift relative to glycine control is 35.9% (active).

Consider `COc1cccc(CNC(=O)c2nnn(CC(=O)Nc3cc(C)ccc3C)c2N)c1`, for which the Tm shift relative to glycine control is 11.9% (active).

For `COCCNC(=O)Cn1cc2c(n1)CCCCC2`, the Tm shift relative to glycine control is -0.96%.

For the compound `COc1ccc(CC(=O)N/N=C/c2cc([N+](=O)[O-])cc(Br)c2O)cc1`, the Tm shift relative to glycine control is 7.97%.

In the case of `COc1cccc(NC(=O)CN(C)C(=O)/C=C/c2cn(-c3ccccc3)nc2-c2cccs2)c1`, the Tm shift relative to glycine control was 10.7% (active).

For `CC(C)Cn1c(N)c(C(=O)NCc2cccs2)c2nc3ccccc3nc21`, the Tm shift relative to glycine control was 19.1% (active).

Regarding `COc1cc(C(C)=O)ccc1OC(C)C(=O)Nc1ccc(S(=O)(=O)N2CCCC2)cc1` (stereo not drawn), the Tm shift relative to glycine control is 1.81%.

`CC(C)NS(=O)(=O)c1ccc(NC(=O)c2cccnc2)cc1`: the Tm shift relative to glycine control was 0.24%.

On to `O=C(Nc1ccncc1)c1cc2ccccc2o1`, for which the Tm shift relative to glycine control is -15%.

As for `COC(=O)CN1C(=S)N(c2ccccc2)C(=O)C1CC(=O)Nc1ccc(Cl)cc1` (stereo not drawn), the Tm shift relative to glycine control was 28.7% (active).

On to `CCc1nc(SCC(=O)NNC(=O)c2ccc(C)cc2)c2ccccc2n1`, for which the Tm shift relative to glycine control was -0.6%.

As to `CCOc1cccc2cc(C(=O)OCC(=O)Nc3c(C)cccc3CC)c(=O)oc12`, the Tm shift relative to glycine control is -0.27%.

As to `COc1ccc(OC)c(NC(=O)C2CCCN2S(=O)(=O)c2cccc3nsnc23)c1` (stereo not drawn), the Tm shift relative to glycine control is 13.4% (active).

Turning to `O=C(CSC1=NCCS1)Nc1nc(-c2ccccc2)cs1`, the Tm shift relative to glycine control was -5.63%.

Turning to `O=C(CCn1nnc2ccccc2c1=O)N[C@@H](Cc1c[nH]c2ccccc12)C(=O)O`, the Tm shift relative to glycine control was -1.09%.

`C=CCSc1nsc(NC(=O)Nc2cccc(C(C)=O)c2)n1`: the Tm shift relative to glycine control was 15.6% (active).

`CCCCNC(=O)c1ccccc1NC(=O)c1ccccc1N(C)S(C)(=O)=O`: the Tm shift relative to glycine control is 0.62%.

As for `CCOC(=O)C1CCN(C(=O)COC(=O)C2CCN(S(=O)(=O)c3ccc4c(c3)OCCO4)CC2)CC1`, the Tm shift relative to glycine control is -0.43%.

Regarding `O=C(N/N=C/c1ccccn1)c1cccc(NC(=O)c2ccc(Cl)cc2)c1`, the Tm shift relative to glycine control is 21.2% (active).

Turning to `CCOC(=O)C1=CN(Cc2ccc(Br)cc2)S(=O)(=O)NC1C` (stereo not drawn), the Tm shift relative to glycine control is -0.08%.

Consider `O=c1[nH]c2c(c(=O)n1-c1ccccc1)CCO2`, for which the Tm shift relative to glycine control was 1.26%.

`Cc1ccc2nc(C)c3c(c2c1)N(c1ccccc1)CC3`: the Tm shift relative to glycine control was -1.71%.

`COC(=O)c1cn(C)c2ccc(S(=O)(=O)N3CC(C)CC(C)C3)cc2c1=O` (stereo not drawn): the Tm shift relative to glycine control was 1.34%.

With `Cc1nc2ccccn2c(=O)c1NC(=O)c1cccs1`, the Tm shift relative to glycine control is 2.62%.

With `COc1cc(/C=N/O)cc(Br)c1OCc1cccc(Cl)c1`, the Tm shift relative to glycine control is 9.46%.

For the compound `COc1ccccc1N1CC(C(=O)Nc2nnc(SCC(=O)NCC3CCCO3)s2)CC1=O` (stereo not drawn), the Tm shift relative to glycine control was 0.09%.

Turning to `O=C1CSC(c2ccc(Cl)cc2)N1` (stereo not drawn), the Tm shift relative to glycine control is 0.65%.

For the compound `Cc1ccc(C(=O)N2CCN(S(=O)(=O)N3CCOCC3)CC2)cc1`, the Tm shift relative to glycine control is -1.26%.

`COC(=O)[C@H](Cc1ccccc1)NC(=O)Nc1ccc(S(N)(=O)=O)cc1`: the Tm shift relative to glycine control was -3.46%.

`CC(C)NC(=O)CCCn1c(=S)[nH]c2cc3c(cc2c1=O)OCO3`: the Tm shift relative to glycine control was -1.68%.

As to `CC[C@@H](C)[C@H](NC(=O)CCc1c(C)c2cc3c4c(oc3c(C)c2oc1=O)CCCC4)C(=O)O`, the Tm shift relative to glycine control is 1.33%.

Take `Cc1cccc(C(=O)Nc2ccccc2C(=O)NCc2cccnc2)c1`: the Tm shift relative to glycine control is -0.85%.

Regarding `C=CCc1cccc2cc(C(=O)NC3CCCC3)c(=O)oc12`, the Tm shift relative to glycine control is -0.75%.

As for `CSc1ccccc1NC(=O)CN(C)CC(=O)Nc1ccc(Cl)cc1[N+](=O)[O-]`, the Tm shift relative to glycine control is 2.47%.

With `CCOC(=O)c1nn(-c2ccccc2F)c2nc(Nc3ccccc3)cc(=O)n12`, the Tm shift relative to glycine control is 0.55%.

Turning to `Cc1cccc(C)c1OCC(=O)NC(Cc1c[nH]c2ccccc12)C(=O)O` (stereo not drawn), the Tm shift relative to glycine control is 0.33%.

On to `Cc1cc(NS(=O)(=O)c2ccc(NC(=O)c3cccnc3)cc2)nc(C)n1`, for which the Tm shift relative to glycine control is -0.7%.

As to `NS(=O)(=O)c1ccc(Nc2nc(-c3ccccc3)cs2)cc1`, the Tm shift relative to glycine control is 15.5% (active).

As to `Cc1cc(C(=O)NNC(=S)NC(C)c2ccccc2)cs1` (stereo not drawn), the Tm shift relative to glycine control was -0.62%.

`Fc1ccc(NC(=S)N2CCc3[nH]c4ccccc4c3C2)cc1`: the Tm shift relative to glycine control is 13.3% (active).

On to `CN(CC(=O)Nc1ccc(Cl)cc1)CC(=O)Nc1cccc2ccccc12`, for which the Tm shift relative to glycine control is -7.6%.

`CC(=O)Nc1ccc(C(=O)/C=C/c2ccc[nH]2)cc1`: the Tm shift relative to glycine control was 19.4% (active).

On to `CC(Oc1ccc(-c2ccccc2)c(F)c1)c1ccn(S(=O)(=O)c2cccc3ccccc23)n1` (stereo not drawn), for which the Tm shift relative to glycine control was 1.41%.

In the case of `Cc1cccc(NC(=O)NC(=S)NC(=O)c2ccccc2)c1`, the Tm shift relative to glycine control is 20.6% (active).

For the compound `O=C(Nc1cccc(Cl)c1)Nc1ccccc1NS(=O)(=O)c1cccs1`, the Tm shift relative to glycine control was 30.3% (active).

Regarding `COc1ccc(NC(=O)CCCC2CCCCC2)c(OC)c1`, the Tm shift relative to glycine control is 2.43%.

With `COc1ccc2oc(-c3cccc(NC(=O)CSc4ccc(Cl)cc4)c3)nc2c1`, the Tm shift relative to glycine control is 13.7% (active).

Consider `COCc1nnc(NC(=O)c2ccc3c(c2)OCO3)s1`, for which the Tm shift relative to glycine control is -0.5%.

In the case of `COCCCNC(=O)CNC(=O)c1nn(-c2ccc(OC)cc2)c(=O)c2ccccc12`, the Tm shift relative to glycine control is -1.01%.

For the compound `Nc1cc(N)nc(SCC(=O)Nc2cccc(S(=O)(=O)N3CCCCC3)c2)n1`, the Tm shift relative to glycine control was -2.96%.

On to `N#CCC(=O)NC1CCC(CC2CCC(NC(=O)CC#N)CC2)CC1` (stereo not drawn), for which the Tm shift relative to glycine control was 0.51%.

On to `N#Cc1ccccc1S(=O)(=O)N1CCN(Cc2c(O)ccc3ccccc23)CC1`, for which the Tm shift relative to glycine control is -5.71%.

With `CCC12CN3CC(CC)(CN(C1)C31C(=O)N(C)c3ccc(C)cc31)C2=O` (stereo not drawn), the Tm shift relative to glycine control was 0%.

As for `COc1ccc(/C=C/C(=O)OCC(=O)Nc2cccc(Oc3ccccc3)c2)c(OC)c1`, the Tm shift relative to glycine control was 1.79%.

With `Cc1cccc(C(=O)Nc2ccc(C(=O)N/N=C/c3cccc(C)n3)cc2)c1`, the Tm shift relative to glycine control is -13.7%.

For `CC(=O)N(CN1C(=O)C2C3C=CC(C3)C2C1=O)c1cccc(Cl)c1` (stereo not drawn), the Tm shift relative to glycine control is -2.44%.

`CC(C)NC(=O)NC(=O)CSc1nnc(-c2ccccc2F)n1N`: the Tm shift relative to glycine control is -0.64%.

As for `CCN1CCN(c2nc(Nc3cccc(F)c3)nc(N)c2[N+](=O)[O-])CC1`, the Tm shift relative to glycine control was 0.95%.

As for `Cc1cc(=O)oc2cc(OC(C)C(=O)NCCc3ccc(S(N)(=O)=O)cc3)ccc12` (stereo not drawn), the Tm shift relative to glycine control is -2.25%.

As for `CC(C)(C)c1ccc(/C=C2\SC(=O)N=C2N)cc1`, the Tm shift relative to glycine control was -1.96%.

`CC1CCN(c2ccc(-c3ccc(NC(=O)c4ccco4)cc3)nn2)CC1`: the Tm shift relative to glycine control is 5.6%.

As to `Cc1c(S(=O)(=O)NC(C)c2ccccc2)c(=O)n(C)c(=O)n1C` (stereo not drawn), the Tm shift relative to glycine control was -6.52%.

Turning to `Cc1cc(=O)oc2c(C)c(OCC(=O)NCCc3ccc(S(N)(=O)=O)cc3)ccc12`, the Tm shift relative to glycine control was -1.05%.

`CCOC(=O)C1CCN(C(=O)CN2C(=O)NC(C)(c3ccc4cc(OC)ccc4c3)C2=O)CC1` (stereo not drawn): the Tm shift relative to glycine control is 0.17%.

For `C/C=C(/C)C(=O)O[C@@H]1c2cc3c(c4c2[C@@]2(CO4)C(=O)C(OC)=C(OC)C=C2C[C@@H](C)[C@H]1C)OCO3`, the Tm shift relative to glycine control was 0.32%.

Regarding `COc1ccc(CCNC(=O)C(=O)NCc2ccccc2C)cc1OC`, the Tm shift relative to glycine control is -1.17%.

Consider `Cc1ccc(NC(=O)O/N=C/c2cccc([N+](=O)[O-])c2)cc1`, for which the Tm shift relative to glycine control was 15.8% (active).

`CC(C)OC(=O)c1ccc(COc2ccc3ccc(=O)oc3c2)o1`: the Tm shift relative to glycine control was 1.19%.

As to `COC(=O)c1cc(S(=O)(=O)N2CCN(c3cc(C)ccc3C)CC2)c[nH]1`, the Tm shift relative to glycine control is -17%.

For the compound `COc1ccc(-c2ccc(Nc3ccc(S(=O)(=O)N4CCCC4)cc3)nn2)cc1OC`, the Tm shift relative to glycine control is 18.4% (active).

With `CC1CN(c2cc(=O)n(-c3cccc(Br)c3)c(=O)[nH]2)CC(C)O1` (stereo not drawn), the Tm shift relative to glycine control is 0.6%.

In the case of `Cc1ccc(CN2C(=O)N/C(=C/c3cc(C)n(-c4ccccn4)c3C)C2=O)cc1`, the Tm shift relative to glycine control is 57.7% (active).

Consider `C/C(Cl)=C\Cn1c(Nc2cccc(C)c2)nc2c1c(=O)n(C)c(=O)n2C`, for which the Tm shift relative to glycine control was 18.4% (active).

For `O=C(Nc1ccc(N2CCOCC2)cc1)c1ccc(-c2ccccc2[N+](=O)[O-])o1`, the Tm shift relative to glycine control was -2.01%.

Turning to `C#CCOCCOCCOCCNc1nc(N2CCN(C(=O)[C@H](C(C)C)n3cc(CCO)nn3)CC2)nc(N2CCN(C(=O)[C@H]([C@@H](C)CC)n3cc(CCCN=C(N)N)nn3)CC2)n1`, the Tm shift relative to glycine control was 1.78%.

On to `COc1cc2[nH]c(=S)n(CCN3CCCCC3C)c(=O)c2cc1OC` (stereo not drawn), for which the Tm shift relative to glycine control is -1.68%.

`CN1CCN(c2ccccc2NC(=O)COc2ccc(C3CCCCC3)cc2)CC1`: the Tm shift relative to glycine control is 2.39%.

Consider `Cc1csc(NC(=S)Nc2cccc(Cl)c2)n1`, for which the Tm shift relative to glycine control is 16.9% (active).

For the compound `N#CCC(=O)N/N=C/c1cn(Cc2ccc3ccccc3c2)c2ccccc12`, the Tm shift relative to glycine control is 8.21%.
